Ba/F3 V617F tox = loss of viability in JAK2V617F-driven Ba/F3 cells | Ba/F3 EpoR-JAK2V617F viability, ATP luminescence | inhibition, % at 5.6 µM | hit rate 1.1% among 220,000 | AID 1446;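 active = inhibition above the campaign mean plus 3 SD over all tested compounds, cut at about 24% in these data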;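 also: cytokine-independent growth of Ba/F3 cells driven by EpoR plus mutant JAK2; 0% = DMSO-treated cells and 100% = JAK inhibitor I control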
IEC-6 cytotox = counter-screen for KLF5 inhibitors: cytotoxicity in IEC-6 cells | IEC-6 cytotoxicity, luminescence viability | inhibition, % at 5 µM | hit rate 0.78% among 290,000;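 also: 0% = plate median of test compound wells and 100% = cytotoxic reference compound wells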
KLF5 inhibitor = kruppel-like factor 5 inhibition; DLD-1 KLF5 promoter-luciferase reporter, luminescence; inhibition, % at 5 µM; hit rate 0.23% among 290,000; AID 1700;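 active = inhibition above a per-plate limit of that plate's mean compound inhibition plus 3 SD, cut at about 60% in these data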;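 also: 0% = DMSO wells and 100% = LY294002 at 200 µM; higher means less KLF5 promoter-driven luciferase light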
BaF3 parental = reduces parental Ba/F3 cell viability, JAK2V617F counter-screen | CellTiter-Glo ATP luminescence | inhibition, % at 5.6 µM | hit rate 1.1% among 220,000 | AID 1486;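 active = inhibition above a per-campaign cutoff, the mean inhibition of all tested compounds plus 3 SD, cut at about 27% in these data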;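 also: 0% = DMSO wells and 100% = JAK Inhibitor I control wells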
APP transl inh = APP translation inhibition; hit rate 0.82% among 190,000; SH-SY5Y APP 5'UTR-luciferase reporter, luminescence; inhibition, % at 2 µM; AID 1285;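 active = inhibition above a set limit, derived from the sample mean plus 3 SD, cut at about 45% in these data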
aSyn 5UTR inh = 5' untranslated region of α-synuclein, MLPCN primary screen | alpha-synuclein 5'UTR reporter, inhibitor activity | inhibition, % (tested at 7.5 µM) | hit rate 0.82% among 300,000; in the data active = inhibition above about 60%;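 also: H4 neuroglioblastoma cells stably carrying SNCA 5'UTR luciferase fusion; 0% = DMSO wells and 100% = positive control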
IEC-6 tox confirm = IEC-6 cytotoxicity, confirmation assay; IEC-6 rat intestinal epithelial viability, luminescence; shares compounds with IEC-6 cytotox; hit rate 63% among 1,900; inhibition, % at 5 µM;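 also: 0% = vehicle and 100% = reference cytotoxic drug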
* hit, by the source's call; . = not tested or not shown. Compounds with a hit are over-represented: about 2.2% of the library has one in this group of screens. Rule as the data show it, unless noted: active = inhibition above about 22%; inactive = the rest.

SMILES	Ba/F3 V617F tox	IEC-6 cytotox	KLF5 inhibitor	BaF3 parental	APP transl inh	aSyn 5UTR inh	IEC-6 tox confirm
CC(C)CC(=O)NCCCCc1ccccc1	3	22*	-36	6	-22	3	6
CCSc1nnc(NC(=O)c2cnccn2)s1	.	.	.	.	.	-43	.
CCc1ccccc1N(C)S(=O)(=O)c1ccc(-c2cc(C)no2)s1	.	47*	52	.	.	-2	18
CC(Oc1ccccc1F)C(=O)NNC(=O)c1cc2ccccc2o1 (stereo unspecified)	0	-2	-29	8	16	-18	.
COC(=O)Cn1c(=NC(=O)C2COc3ccccc3O2)sc2cc(S(N)(=O)=O)ccc21 (stereo unspecified)	-1	3	11	1	3	-10	.
COc1ccccc1C(C)NCC(=O)NC(=O)NCc1ccco1 (stereo unspecified)	.	.	.	.	.	11	.
CSc1ccccc1NC(=O)c1ccc(N2CC3CC(C2)c2cccc(=O)n2C3)c(NC(=O)c2cccnc2)c1 (stereo unspecified)	.	3	4	.	.	38	.
COC(=O)c1ccc(NS(=O)(=O)c2cc(-c3cc(C)no3)ccc2OC)cc1	.	63*	50	.	.	-26	40*
CCOc1ccc(C(=O)NC(=S)Nc2cccc(S(=O)(=O)NC3=NCCC3)c2)cc1	72*	65*	57	79*	89*	111*	46*
CS(=O)(=O)c1sc(C#N)c2c1C(=O)CC(c1ccccc1)C2 (stereo unspecified)	99*	75*	-11	92*	.	81*	20
CCN1/C(=C\c2ccc3cc(C)ccc3[n+]2CC)Sc2cc(C)c(C)cc21	100*	37*	-14	71*	41	14	28*
O=c1oc2ccccc2c(Nc2cccc3cccnc23)c1[N+](=O)[O-]	2	61*	-7	6	-16	-19	-6
COc1cc(OC)c(NC2=CC(=O)C(=O)c3ccccc32)cc1Cl	.	78*	42	.	.	107*	31*
CCc1ccc(C2=NN(CCC(=O)NC(C)c3ccc4c(c3)OCCO4)C(=O)CC2)cc1 (stereo unspecified)	3	3	21	2	-12	0	.
O=[N+]([O-])c1c(Nc2ccccc2O)cc(Cl)c2nonc12	.	96*	15	.	.	12	43*
COc1cccc(NC(=O)CSC2=C(C#N)C(c3ccco3)C3=C(CCCC3=O)N2)c1 (stereo unspecified)	67*	50*	45	76*	8	-26	5
CC[n+]1c(C=C2C=C(C)OC(C)=C2)sc2ccccc21	100*	25*	30	91*	9	9	27*
CC(C)Oc1ccccc1C1NC(=O)CCC1[N+](=O)[O-] (stereo unspecified)	.	-5	-15	.	.	-15	.
Cc1ccc(NC(=S)NCCC2=CCCCC2)cc1	7	8	-45	12	-95	-137	.
CN(C)CCN(C(=O)c1ccc(S(=O)(=O)N2CCCC2)cc1)c1nc2ccc(Br)cc2s1	.	8	-10	.	.	-20	.
Cc1ccc(S(=O)(=O)Nc2cccc(N(C)S(C)(=O)=O)c2)cc1[N+](=O)[O-]	97*	23*	-21	95*	2	0	-9
O=C1NC(c2ccc(Br)cc2)Nc2ccccc21 (stereo unspecified)	.	33*	5	.	.	-38	33*
Nc1nc(Nc2ccc(Cl)cc2)nc2ccccc12	6	17	32	4	-115	8	.
Nc1nc(-c2cccnc2)nn1C(=O)c1ccccc1Cl	-4	36*	-4	-1	-8	20	4
COc1ccc(C(=O)c2ccc(OC)cc2OC)cc1	3	25*	28	-2	.	-31	14
SMILES	Ba/F3 V617F tox	IEC-6 cytotox	KLF5 inhibitor	BaF3 parental	APP transl inh	aSyn 5UTR inh	IEC-6 tox confirm
Cc1ccc(S(=O)(=O)Nc2cc(C)cn(Cc3ccc(F)cc3)c2=O)cc1	.	-4	3	.	.	28	.
C/C(=N\NC(=O)c1cc(C2CC2)nc2ccccc12)c1ccc(O)cc1O	.	51*	61	.	.	74*	43*
C=CCOc1ccc2nc(NC(=O)OC)[nH]c2c1	78*	82*	51	79*	.	66*	53*
COCc1cc(=O)[nH]c(Nc2nc3ccc(C)cc3o2)n1	1	26*	-58	7	15	16	36*
COc1ccccc1OCC(=O)NN=C(Cc1ccccc1)Cc1ccccc1	0	6	-32	5	9	1	.
CC(NCC(O)COc1ccc2ccccc2c1)c1ccccc1 (stereo unspecified)	.	53*	8	.	.	59	9
CCOC(=O)C(NC(=O)C1C(C)N1S(=O)(=O)c1ccc(C)cc1)C(=O)OCC (stereo unspecified)	.	2	-18	.	.	3	.
CCc1ccc2oc(C(=O)N3CCN(c4ccccc4OC)CC3)cc(=O)c2c1	.	31*	8	.	.	-4	55*
Nc1ccc2nc(-c3ccc(Cl)cc3)[nH]c2c1	.	.	.	.	-61	-176	.
CCN(CC)c1ccc(/C=N/NC(=O)c2nnn(-c3nonc3N)c2C(C)C)c(O)c1	.	97*	50	.	.	92*	68*
COc1cc2ccccc2cc1C(=O)Nc1nnc(-c2ccncc2)o1	.	-3	-23	.	.	-19	.
OC(CN1CC=C(/C=C/c2ccc(Br)cc2)CC1)c1ccccc1 (stereo unspecified)	.	-8	-22	.	.	1	.
Cc1cnc(C(=O)OC(C)C(=O)c2c(C)[nH]c3ccccc23)cn1 (stereo unspecified)	.	.	.	.	.	6	.
FC(F)Oc1ccc(-c2csc(Cc3nnc4n3CCCCC4)n2)cc1	6	6	11	3	0	21	.
CCCCC(C(=O)O)C(C)CC(=O)Nc1nccs1 (stereo unspecified)	-1	0	-19	2	.	11	.
CCOc1ccc2[nH]c3c(N4CCc5ccccc5C4)ncnc3c2c1	5	40*	12	-3	.	33	90*
CCCn1c(C)cc(C(=O)COc2ccc(C)nc2[N+](=O)[O-])c1C	2	-5	-10	7	-5	-5	.
CCc1ccc(S(=O)(=O)NC(=S)NC2CCCCC2)cc1	1	2	2	1	7	-3	.
CCOc1cc(CNCCc2ccc(S(N)(=O)=O)cc2)ccc1OCc1ccc(Cl)cc1	14	24*	25	18	18	98*	12
